The record followed here is PubChem BioAssay (NCATS).

In test [1] the target is Lysosomal acid glucosylceramidase (Homo sapiens) (UniProt P04062). The test can be described thus: Glucocerebrosidase-p2 (AID 348; in the data active = potency below about 10 µM; also: potency is read from the fitted curve at half-maximal effect). The settings on record: purified GBA, blue fluorogenic substrate, 40 min. The procedure, abridged:
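Compounds titrated from 0.6 nM upwards against 0.2 nM enzyme in pH 5.9 citric acid/KH2PO4, taurocholate, tween-20; blue fluorogenic substrate 80 uM, 40 min room temperature, stopped and read Ex 365/Em 440 for AC50.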

Test [2] can be described thus: AP1 Signaling Pathway (AID 357; active = well fitted curve in either direction with a large enough effect, not every such curve was filed as active;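 also: ME-180 reporter cells stimulated with EGF at its EC50 level; % is scaled to controls: 0 for no effect and ±100 for the full control effect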). Particulars: ME-180 AP-1-bla reporter, EGF-induced, beta-lactamase ratio, 5 h; at 7.69 µM (top of the series) unless noted. In outline:
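Titration-series screen for positive or negative modulators of EC50 EGF-induced signaling in ME-180 cells carrying an AP-1-driven beta-lactamase reporter. After 5 hours at 37 degrees Celsius, CCF4 460nm/530nm emission ratio gave %Activity; AC50 values derived.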

The target of test [3] is Cytochrome P450 1A2 (Homo sapiens) (UniProt P05177). The test can be described thus: p450-cyp1a2 (AID 410; calls by dose curve; also: potency is read from the fitted curve at half-maximal effect). The settings on record: recombinant CYP1A2, luciferin-ME demethylation, luminescence; series mostly up to 57 µM. The procedure, abridged: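 Inhibition was calculated relative to 57 uM furafylline (full inhibition). The reaction used human CYP1A2 at 20nM with Luciferin-ME at its Km, 100uM, driven by an NADPH-regenerating system for 60 min at room temperature.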
Cytochrome P450 1A2 (Homo sapiens), sequence (P05177 whole entry, looked up): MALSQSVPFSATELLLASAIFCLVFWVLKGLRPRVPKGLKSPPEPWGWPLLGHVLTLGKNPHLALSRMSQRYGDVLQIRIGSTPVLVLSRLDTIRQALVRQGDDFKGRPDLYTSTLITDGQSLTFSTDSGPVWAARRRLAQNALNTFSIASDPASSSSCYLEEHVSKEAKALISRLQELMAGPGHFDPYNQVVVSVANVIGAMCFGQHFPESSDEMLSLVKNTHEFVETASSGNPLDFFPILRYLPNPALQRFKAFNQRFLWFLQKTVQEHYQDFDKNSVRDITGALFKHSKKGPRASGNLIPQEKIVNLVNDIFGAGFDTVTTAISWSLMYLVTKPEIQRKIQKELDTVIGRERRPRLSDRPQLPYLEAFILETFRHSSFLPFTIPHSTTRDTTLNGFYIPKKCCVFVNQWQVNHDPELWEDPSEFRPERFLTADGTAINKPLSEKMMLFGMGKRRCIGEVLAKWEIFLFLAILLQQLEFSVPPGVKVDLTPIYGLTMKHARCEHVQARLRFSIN

The nature of test [4]: NFAT Signaling Pathway (AID 444; active = well fitted curve in either direction with a large enough effect, not every such curve was filed as active;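 also: carbachol stimulus at about its EC50 of 1 µM final; % is scaled to controls: 0 for no effect and ±100 for the full control effect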). The settings on record: Jurkat NFAT-bla M1, carbachol, beta-lactamase ratio, 5 h; at 7.69 µM (top of the series) unless noted. The procedure, abridged: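 Read-out: CCF4 FRET ratio (460 nm/530 nm) after 1 h RT dye loading, used for %activity and AC50 from titration series. Cells: Jurkat NFAT-β-lactamase/M1 line, treated with compound plus 1 uM carbachol for 5 h, 37 °C.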

A short description of test [5]: Stat Signaling Pathway (AID 446; active = well fitted curve in either direction with a large enough effect, not every such curve was filed as active;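 also: ME-180 cervical cancer cells given 40 pM IL-6 alongside compound; SIE-controlled beta-lactamase reporter measured as 460/530 nm FRET emission ratio; % is scaled to controls: 0 for no effect and ±100 for the full control effect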). Particulars: ME-180 SIE beta-lactamase reporter, IL-6 stimulated, 5 h; at 7.69 µM (top of the series) unless noted. In outline: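 ME-180 SIE-bla cells; overnight plating; cpd + IL-6 40 pM, 5 h, 37 C; LiveBLAzer 2.5 h RT; 460/530 nm emission ratio. Normalized to 300 pM IL-6 and 125 nM JAK inhibitor controls.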
Test [6] deals with Glucocorticoid receptor (Homo sapiens) (UniProt P04150). The test can be described thus: GR-GFP Redistribution (AID 450;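 active = compounds whose dose series gives a full or clear partial fitted curve of increased nuclear translocation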; also: potency is read from the fitted curve at half-maximal effect). The settings on record: U2OS GR-GFP nuclear translocation, laser cytometry, 2 h.
Glucocorticoid receptor (Homo sapiens), sequence (P04150 whole entry, looked up, the tested form may be a part): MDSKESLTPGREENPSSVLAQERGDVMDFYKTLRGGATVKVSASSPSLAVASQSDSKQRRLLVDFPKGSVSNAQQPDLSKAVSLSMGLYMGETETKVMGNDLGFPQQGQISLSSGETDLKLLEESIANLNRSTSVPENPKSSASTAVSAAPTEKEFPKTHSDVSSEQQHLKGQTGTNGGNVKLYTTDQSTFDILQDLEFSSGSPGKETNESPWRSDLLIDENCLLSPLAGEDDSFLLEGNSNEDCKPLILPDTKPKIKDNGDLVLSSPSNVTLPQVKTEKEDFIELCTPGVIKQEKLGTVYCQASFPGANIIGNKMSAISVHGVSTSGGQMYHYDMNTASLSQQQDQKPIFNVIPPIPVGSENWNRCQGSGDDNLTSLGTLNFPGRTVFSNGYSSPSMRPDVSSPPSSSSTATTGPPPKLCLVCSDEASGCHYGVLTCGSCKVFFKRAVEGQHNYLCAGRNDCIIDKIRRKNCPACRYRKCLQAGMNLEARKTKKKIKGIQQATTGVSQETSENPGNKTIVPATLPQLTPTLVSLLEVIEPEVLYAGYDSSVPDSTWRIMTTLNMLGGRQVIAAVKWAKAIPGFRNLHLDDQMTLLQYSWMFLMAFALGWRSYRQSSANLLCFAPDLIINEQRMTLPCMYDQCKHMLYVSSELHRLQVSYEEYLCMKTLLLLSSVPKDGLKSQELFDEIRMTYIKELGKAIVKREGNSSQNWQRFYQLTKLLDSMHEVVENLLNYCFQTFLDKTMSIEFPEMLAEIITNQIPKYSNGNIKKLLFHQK
Test [7] has the same target. The test can be described thus: GR-EFC Redistribution (AID 451; calls by dose curve; also: potency is read from the fitted curve at half-maximal effect). Particulars: CHO-K1 GR-EFC translocation, beta-gal luminescence, 2 h. In outline: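 Translocation of GR-ED fusion to nuclear EA restores b-gal, read by luminescence after 1 h room-temperature detection. Engineered CHO-K1 biosensor cells, 1,000/well, exposed 2 h at 37 C to titrations up to 46 uM final.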

For test [8], the target named is Mitogen-activated protein kinase 10 (Mus musculus) (UniProt Q61831). The test can be described thus: JNK3 AlphaScreen Assay (AID 530; active = well fitted curve in either direction with a large enough effect, not every such curve was filed as active;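 also: kinase came from lysate of stimulated human HepG2 cells; signal reports phosphorylation of biotinylated GST-cJun 1-79 at Ser73 with 10 µM ATP; % is scaled to controls: 0 for no effect and ±100 for the full control effect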). The settings on record: JNK3 lysate, c-Jun phosphorylation; series mostly up to 57.1 µM. In outline:
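Room-temperature AlphaScreen kinase assay; pre-activated HepG2 lysate as JNK3 source, biotin-GST-cJun(1-79) substrate, 10 uM ATP, compound 15 min preincubation.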
For orientation: Alpha assays give light when donor and acceptor beads are brought close together.

Test [9] deals with 3',5'-cyclic-AMP phosphodiesterase 4B (Homo sapiens) (UniProt Q07343). The test can be described thus: qHTS Assay for Inhibitors of PDE-IV (AID 607; active = well fitted activation curve with a large enough effect in the main read-out, with a control signal flat, not every such curve was filed as active; also: % of control where 0% means no effect). The settings on record: HEK293 ACTOne CNG channel cells, membrane potential fluorescence; series mostly up to 22.9 µM. In outline:
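ACTOne HEK293 cells carry a modified cAMP-gated CNG channel and express endogenous PDE4; plated 1000 cells/well, compounds up to 22.9 uM final. Membrane-potential dye fluorescence (ex 535/em 590) was read; parental cells received 10 uM forskolin + 100 uM RO 20-1724.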
On the technique in general: In qHTS, concentration-response curves come from the screen itself.

Test [10] addresses Cytochrome P450 2C9 (Homo sapiens) (UniProt P11712). The test can be described thus: qHTS Assay for Inhibitors and Substrates of Cytochrome P450 2C9 (AID 883). Also: % is scaled to controls: 0 for no effect and ±100 for the full control effect; nearly all actives have a fitted effect of over 60% in size. Particulars: recombinant CYP2C9, luciferin-H luminescence, 60 min; series mostly up to 57.1 µM. The procedure, abridged:
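Inhibition of CYP2C9 is scored as loss of luminescence, with 57uM sulphaphenazole defining 100% inhibition. Substrate Luciferin-H is used at 100uM, equal to its KM; enzyme at 10nM in 25mM KPO4, 60 min at 37C with NADPH regeneration.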

In test [11] the target is Cytochrome P450 3A4 (Homo sapiens) (UniProt P08684). The test can be described thus: qHTS Assay for Activators of Cytochrome P450 3A4 (AID 885). Also: nearly all actives have a fitted effect of over 65% in size. The settings on record: recombinant CYP3A4, Luciferin-PPXE luminescence, 60 min; series mostly up to 57.1 µM. In outline:
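20nM CYP3A4 + 25uM Luciferin-PPXE (=KM), 200mM KPO4; cpd 10 min RT; NADPH regen, 60 min RT; stop w/ detection buffer, 20 min; luminescence. Normalized to 57 uM ketoconazole.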

Test [12] can be described thus: qHTS Assay for Lipid Storage Modulators (AID 1519; calls by dose curve). Particulars: Drosophila S3 cells, BODIPY lipid droplet/cell ratio, laser cytometry, cells loaded with oleic acid; for activity change, negative = inhibition: at 57.5 µM (top of the series). The procedure, abridged: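 Cells seeded at 5,000 per well were treated with compounds over a concentration series and loaded with oleic acid (400 uM, as added). Lipid droplet fluorescence (488 nm excitation, 500-530 nm channel) was read by laser-scanning cytometry and normalized to 20 uM Triacsin C.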

In test [13] the target is Dual specificity protein kinase CLK4 (Homo sapiens) (UniProt Q9HAZ1). The test can be described thus: qHTS Assay for Inhibitors of CDC-like Kinase 4 (Kinase-Glo Assay) (AID 1770). Also: % is scaled to controls: 0 for no effect and ±100 for the full control effect; nearly all actives have a fitted effect of over 65% in size. Particulars: recombinant Clk4, Kinase-Glo ATP depletion luminescence; series mostly up to 66.7 µM. In outline: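 25 nM Clk4 with 100 uM RS repeat peptide and 1 uM ATP (final) in Tris pH7.5, 10 mM MgCl2, 4.5 h at room temperature. Remaining ATP measured by Kinase-Glo luciferase luminescence.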
Dual specificity protein kinase CLK4 (Homo sapiens), sequence (Q9HAZ1 whole entry, looked up): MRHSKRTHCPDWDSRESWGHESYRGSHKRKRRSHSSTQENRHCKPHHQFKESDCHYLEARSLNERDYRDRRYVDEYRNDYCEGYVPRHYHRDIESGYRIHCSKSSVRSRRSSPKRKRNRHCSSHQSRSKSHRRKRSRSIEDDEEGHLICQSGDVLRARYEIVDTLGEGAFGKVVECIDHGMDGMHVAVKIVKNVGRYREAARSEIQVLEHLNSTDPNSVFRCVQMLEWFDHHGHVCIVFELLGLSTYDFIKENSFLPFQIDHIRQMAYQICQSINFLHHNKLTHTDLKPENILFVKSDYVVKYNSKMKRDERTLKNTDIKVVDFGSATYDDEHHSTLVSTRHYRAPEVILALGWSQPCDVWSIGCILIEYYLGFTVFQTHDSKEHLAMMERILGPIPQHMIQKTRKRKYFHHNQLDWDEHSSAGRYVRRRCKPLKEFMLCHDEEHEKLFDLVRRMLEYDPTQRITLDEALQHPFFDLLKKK

The target is the same in test [14]. The test can be described thus: qHTS Assay for Inhibitors of CDC-like Kinase 4 (ADP-Glo Assay) (AID 1771). Also: % is scaled to controls: 0 for no effect and ±100 for the full control effect; nearly all actives have a fitted effect of over 70% in size. The settings on record: recombinant CLK4, ADP-Glo luminescence; series mostly up to 80 µM. The procedure, abridged: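 Kinase reaction: Clk4 at 25 nM, RS repeat peptide substrate at 100 uM, ATP at 1 uM, 1 hr, room temperature. Product ADP detected as luciferase signal via ADP-Glo.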

Test [15] shares this target. The test can be described thus: qHTS Assay for Inhibitors of CDC-like Kinase 4 (ADP-FP Assay) (AID 1795). Also: % is scaled to controls: 0 for no effect and ±100 for the full control effect; nearly all actives have a fitted effect of over 60% in size. Particulars: Transcreener ADP fluorescence polarization; series mostly up to 50 µM. In outline:
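Recombinant Clk4 (6.25 nM) phosphorylated 100 uM RS repeat peptide with 1 uM ATP in 25 mM Tris pH 7.5, 10 mM MgCl2, 0.5 mM EGTA, 2.5 mM DTT, 0.01% Triton X-100 for 1 h. ADP was detected by Transcreener ADP2 competitive fluorescence polarization after 30 min at room temperature.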

Test [16] addresses Ubiquitin carboxyl-terminal hydrolase 1 (Homo sapiens) (UniProt O94782). The test can be described thus: Inhibitors of USP1/UAF1: Pilot qHTS (AID 504865).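 Also: rhodamine fluorescence freed from ubiquitin-rhodamine substrate followed over time; top concentration of the series differs between compounds; % is scaled to controls: 0 for no effect and ±100 for the full control effect; nearly all actives have a fitted effect of over 35% in size.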 Particulars: purified USP1/UAF1, Ub-rhodamine cleavage fluorescence; series mostly up to 54.9 µM. The procedure, abridged: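 USP1/UAF1 complex at 1 nM preincubated 15 min at room temperature with compound, then Ub-Rho substrate added at 150 nM final. Fluorescence (480/540 nm) read kinetically in 50 mM HEPES pH 7.8, 0.5 mM EDTA, 1 mM TCEP, 0.1 mg/ml BSA, 0.01% Tween-20.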

Test [17] can be described thus: Primary qHTS for small molecule stabilizers of the endoplasmic reticulum resident proteome: Secreted ER Calcium Modulated Protein (SERCaMP) assay (AID 1508630). Also: % is scaled to controls: 0 for no effect and ±100 for the full control effect. The settings on record: SH-SY5Y GLuc-SERCaMP (Gaussia luciferase released on ER calcium loss) secretion, thapsigargin, luminescence; series mostly up to 38.4 µM. In outline:
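GLuc-SERCaMP-expressing SH-SY5Y cells, pretreated 16 h with compound, are challenged with thapsigargin to empty ER calcium stores; after 4 h, coelenterazine is added directly to the medium and luminescence is imaged.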

[18] abbreviates: measured here: cell count channel max response.
The mark [19] stands for this setting: measured here: lipid channel max response.

Inconclusive results are not listed. Calls of active or inactive are those of the source. Unless noted, calls follow the shape of the dose curve; as a rule, active = well fitted curve in the direction sought with a large enough effect; inconclusive = small, poorly fitted or top-dose-only effect, or another doubt; inactive = no such curve, though single readings can be large; an effect the other way counts as inactive or inconclusive. Where only a bound is given, the exact number is not on record here.

Ubiquitin carboxyl-terminal hydrolase 1 (Homo sapiens), sequence (O94782 whole entry, looked up): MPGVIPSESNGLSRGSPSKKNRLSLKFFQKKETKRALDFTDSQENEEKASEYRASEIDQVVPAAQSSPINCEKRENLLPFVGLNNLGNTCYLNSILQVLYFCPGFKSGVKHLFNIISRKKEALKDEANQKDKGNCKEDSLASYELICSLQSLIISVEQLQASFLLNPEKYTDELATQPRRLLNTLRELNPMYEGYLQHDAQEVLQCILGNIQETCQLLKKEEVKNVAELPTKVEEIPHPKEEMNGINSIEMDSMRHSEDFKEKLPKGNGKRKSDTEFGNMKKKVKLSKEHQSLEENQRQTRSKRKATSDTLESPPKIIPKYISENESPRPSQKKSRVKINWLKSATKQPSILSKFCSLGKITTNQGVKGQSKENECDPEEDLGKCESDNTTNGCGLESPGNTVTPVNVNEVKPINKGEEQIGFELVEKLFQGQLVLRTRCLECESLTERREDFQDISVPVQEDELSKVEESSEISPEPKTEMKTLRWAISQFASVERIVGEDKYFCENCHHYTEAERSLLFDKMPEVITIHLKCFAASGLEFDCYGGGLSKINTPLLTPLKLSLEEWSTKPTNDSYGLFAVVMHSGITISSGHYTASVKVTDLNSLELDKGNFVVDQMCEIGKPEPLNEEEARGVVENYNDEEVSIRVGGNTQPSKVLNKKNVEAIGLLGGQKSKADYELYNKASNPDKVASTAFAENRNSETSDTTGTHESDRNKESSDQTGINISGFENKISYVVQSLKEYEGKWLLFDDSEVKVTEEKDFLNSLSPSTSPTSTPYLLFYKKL
Lysosomal acid glucosylceramidase (Homo sapiens), sequence (P04062 whole entry, looked up): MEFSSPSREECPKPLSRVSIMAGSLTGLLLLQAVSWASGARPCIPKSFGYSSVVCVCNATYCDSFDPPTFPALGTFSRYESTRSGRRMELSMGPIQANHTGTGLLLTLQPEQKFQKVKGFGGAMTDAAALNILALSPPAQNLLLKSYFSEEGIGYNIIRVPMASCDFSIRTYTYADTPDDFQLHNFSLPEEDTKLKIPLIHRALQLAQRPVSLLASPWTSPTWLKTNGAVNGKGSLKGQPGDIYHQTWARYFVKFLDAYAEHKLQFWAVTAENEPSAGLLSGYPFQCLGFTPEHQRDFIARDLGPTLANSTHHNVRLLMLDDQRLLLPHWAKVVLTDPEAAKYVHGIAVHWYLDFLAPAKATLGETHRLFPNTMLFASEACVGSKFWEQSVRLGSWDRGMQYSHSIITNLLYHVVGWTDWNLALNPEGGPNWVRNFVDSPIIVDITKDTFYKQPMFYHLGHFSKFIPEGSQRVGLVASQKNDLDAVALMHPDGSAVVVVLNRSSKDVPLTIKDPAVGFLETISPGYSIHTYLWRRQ
3',5'-cyclic-AMP phosphodiesterase 4B (Homo sapiens), sequence (Q07343 whole entry, looked up): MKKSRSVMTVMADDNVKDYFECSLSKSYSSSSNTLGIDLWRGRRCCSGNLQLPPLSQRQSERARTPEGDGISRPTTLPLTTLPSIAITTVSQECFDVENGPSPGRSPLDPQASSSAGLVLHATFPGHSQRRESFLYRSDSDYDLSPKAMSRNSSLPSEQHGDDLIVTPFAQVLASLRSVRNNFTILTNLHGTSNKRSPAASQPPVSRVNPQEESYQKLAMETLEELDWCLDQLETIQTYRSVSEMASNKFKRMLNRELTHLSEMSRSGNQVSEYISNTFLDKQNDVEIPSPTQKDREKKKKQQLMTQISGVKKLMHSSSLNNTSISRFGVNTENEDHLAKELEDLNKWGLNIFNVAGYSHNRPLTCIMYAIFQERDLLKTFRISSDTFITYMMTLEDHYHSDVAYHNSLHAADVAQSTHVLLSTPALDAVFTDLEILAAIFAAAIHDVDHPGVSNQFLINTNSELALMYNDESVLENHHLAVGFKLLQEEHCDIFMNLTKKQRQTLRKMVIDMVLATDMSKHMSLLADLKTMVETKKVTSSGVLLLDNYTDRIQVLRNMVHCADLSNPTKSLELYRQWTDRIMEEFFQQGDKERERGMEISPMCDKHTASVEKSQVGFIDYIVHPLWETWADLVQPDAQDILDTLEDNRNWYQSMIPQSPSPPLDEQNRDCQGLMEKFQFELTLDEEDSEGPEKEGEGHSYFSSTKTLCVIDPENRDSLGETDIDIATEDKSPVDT
Cytochrome P450 2C9 (Homo sapiens), sequence (P11712 whole entry, looked up): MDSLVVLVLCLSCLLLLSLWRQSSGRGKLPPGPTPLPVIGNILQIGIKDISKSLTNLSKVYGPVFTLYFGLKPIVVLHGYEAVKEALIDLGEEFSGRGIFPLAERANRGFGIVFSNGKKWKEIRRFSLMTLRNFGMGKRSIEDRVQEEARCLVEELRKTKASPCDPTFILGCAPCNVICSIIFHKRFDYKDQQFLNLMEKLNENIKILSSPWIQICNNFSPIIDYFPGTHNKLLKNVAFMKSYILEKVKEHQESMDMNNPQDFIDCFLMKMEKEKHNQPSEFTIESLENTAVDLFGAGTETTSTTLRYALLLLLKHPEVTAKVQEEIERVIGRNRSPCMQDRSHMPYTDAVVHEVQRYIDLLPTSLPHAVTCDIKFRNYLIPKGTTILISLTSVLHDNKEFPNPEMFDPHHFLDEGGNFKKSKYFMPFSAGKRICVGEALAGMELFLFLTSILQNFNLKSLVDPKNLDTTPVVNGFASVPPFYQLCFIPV
Cytochrome P450 3A4 (Homo sapiens), sequence (P08684 whole entry, looked up): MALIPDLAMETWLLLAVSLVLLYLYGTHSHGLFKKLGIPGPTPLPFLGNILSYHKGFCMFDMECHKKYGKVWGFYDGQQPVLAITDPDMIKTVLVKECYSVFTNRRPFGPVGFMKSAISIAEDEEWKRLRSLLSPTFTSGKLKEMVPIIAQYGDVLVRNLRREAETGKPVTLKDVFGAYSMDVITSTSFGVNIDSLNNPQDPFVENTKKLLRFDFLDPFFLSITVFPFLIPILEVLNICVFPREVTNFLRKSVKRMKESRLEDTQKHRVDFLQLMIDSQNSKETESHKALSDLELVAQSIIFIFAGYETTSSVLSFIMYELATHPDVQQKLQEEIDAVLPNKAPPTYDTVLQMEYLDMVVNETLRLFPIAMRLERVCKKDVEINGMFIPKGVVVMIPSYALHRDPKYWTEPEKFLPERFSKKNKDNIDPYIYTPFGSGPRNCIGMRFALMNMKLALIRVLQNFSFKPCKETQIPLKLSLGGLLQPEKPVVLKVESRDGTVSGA

As for `CC(=O)NCCNc1ncncc1-c1ccccc1C`, the Potency in test [1] was > 11.4 µM (inactive); in [3], 25.1 µM (active); in [6], > 46 µM (inactive); in [7] it was > 46 µM (inactive). The activity change, negative = inhibition in test [2] was 10.6% (inactive); in [4], 5.27% (inactive); in [10], 19.5% [at 2.29 µM] (inactive); in test [12], 6.81% (inactive). For the same compound, the activity, negative = inhibition in test [5] was 8.22% (inactive). Moreover, the call in test [8] was inactive. For the same compound, the Potency result in test [9], in test [11], in test [13], in test [14], in test [15] and in [16] was “inactive” each time. Also, the Potency result in test [17] was “inactive”. Moreover, the values for the max response in [12] (setting [18]) and in test [12] (setting [19]) were 17.2% and 23%, respectively.
Take `COCCn1c(=O)c(C)nc2cnc(N3CCN(C)CC3)nc21`: the Potency in test [1] was > 11.4 µM (inactive); in test [3], 15.8 µM (active); in test [6] it was > 9.22 µM (inactive); in test [7], > 46 µM (inactive). Also, the values for the activity change, negative = inhibition in test [2], in test [4] and in test [12] were -5.64% (inactive), 4.52% (inactive) and 2.08% (inactive), respectively. In test [5], the activity, negative = inhibition is -3.76% (inactive). Further, in test [8], the compound was called inactive. Moreover, the Potency result in test [9], in test [10], in test [13], in [14], in [15] and in test [16] was “inactive” each time. In addition, in test [17], the Potency entry is “inactive”. For the same compound, the max response was found to be 3.08% in [12] (setting [18]) and 2.85% in [12] (setting [19]).
In the case of `CN1CCN(c2ncc3nc(-c4cc(F)cc(F)c4)c(=O)n(C)c3n2)CC1`, the Potency in [1] is > 11.4 µM (inactive); in test [3], 5.01 µM (active); in [6] it was > 9.22 µM (inactive); in test [7], > 46 µM (inactive). In addition, the figures for the activity change, negative = inhibition in test [2], in [4] and in test [12] were 11.2% (inactive), 5.17% (inactive) and 4.65% (inactive), respectively. Further, the activity, negative = inhibition in test [5] is 12.7% (inactive). Further, the call in [8] was inactive. In addition, the Potency result in test [9], in test [10], in test [13], in test [14], in test [15] and in test [16] was “inactive” each time. Besides, the Potency entry in test [17] is “inactive”. For the same compound, the max response in [12] (setting [18]) came out at 14.2%; in [12] (setting [19]), 19.8%.
As for `CN(C)c1ncc2nc(-c3ccc(F)cc3)c(=O)n(C)c2n1`, the Potency was > 11.4 µM (inactive) in [1], 1.58 µM (active) in test [3], > 9.22 µM (inactive) in [6] and > 46 µM (inactive) in test [7]. For the same compound, the figures for the activity change, negative = inhibition in [2], in test [4] and in [12] were -9.27% (inactive), 2.27% (inactive) and 8.24% (inactive), respectively. Moreover, in test [5], the activity, negative = inhibition is -9.34% (inactive). Also, in test [8], the call was inactive. In addition, the Potency entry in [9], in test [13], in [14], in test [15], in [16] and in [17] was “inactive” each time. Moreover, the values for the max response in [12] (setting [18]) and in test [12] (setting [19]) were 18.3% and 28.6%, respectively.
`COc1ncc2ncc(=O)n(C[C@H]3CCCO3)c2n1`: the Potency in test [1] was > 11.4 µM (inactive); in test [3], 15.8 µM (active); in [6] it was > 9.22 µM (inactive); in test [7], > 46 µM (inactive). Besides, the activity change, negative = inhibition was -16.2% (inactive) in test [2], 4.03% (inactive) in [4] and 4.31% (inactive) in test [12]. Further, the activity, negative = inhibition in test [5] was -8.8% (inactive). Moreover, in test [8], the call was inactive. Besides, the Potency entry in test [9], in [13], in test [14], in [15], in test [16] and in test [17] was “inactive” each time. Moreover, the max response in test [12] (setting [18]) stood at 3.18%; in [12] (setting [19]), 6.83%.
